Consider 56 molecules from PubChem BioAssay AID504652 (National Center for Advancing Translational Sciences (NCATS), 2011).

Out of some 360,000 compounds screened, about 11,000 (3.1%) were called active. The sample holds actives, similar compounds and a random draw of the others, so the mix is not that of the screen. Unmarked numbers belong to inactive results. No stated cut-off is given here; in the data, active means activity change below about -30%; inactive means the rest.
On the % scale 0 is the no-effect control and ±100 the full control effect.

Sequence of D(1A) dopamine receptor (Homo sapiens) (P21728 whole entry, looked up): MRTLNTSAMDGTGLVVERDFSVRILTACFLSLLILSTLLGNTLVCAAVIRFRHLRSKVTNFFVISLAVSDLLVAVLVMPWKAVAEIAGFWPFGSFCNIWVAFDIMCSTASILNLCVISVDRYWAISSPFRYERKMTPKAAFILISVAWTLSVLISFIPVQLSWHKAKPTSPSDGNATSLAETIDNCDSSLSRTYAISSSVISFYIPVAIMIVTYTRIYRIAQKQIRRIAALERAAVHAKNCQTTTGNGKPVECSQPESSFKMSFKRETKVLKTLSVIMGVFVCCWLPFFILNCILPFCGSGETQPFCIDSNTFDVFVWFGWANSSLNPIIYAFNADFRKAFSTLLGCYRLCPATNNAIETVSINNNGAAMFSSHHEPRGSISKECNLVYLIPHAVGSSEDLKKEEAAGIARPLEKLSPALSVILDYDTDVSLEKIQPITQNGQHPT

The target of this test is D(1A) dopamine receptor (Homo sapiens) (UniProt P21728). The experiment in a line: Antagonist of Human D 1 Dopamine Receptor: qHTS. The following applies: HEK293 TREx D1 cells, calcium flux, dopamine EC80; at 10 µM; active compounds read low. A digest of the protocol:
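Calcium flux readout: force-coupled, inducible Hek293 Trex D1 line, cells induced overnight at 30 C with tetracycline, dye-loaded 30–90 min at RT. Antagonism scored against EC80 dopamine challenge given 180 s after compound.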
As to `COc1ccc(C2SCCN2S(=O)(=O)c2ccccc2)cc1OC` (stereo unspecified), the activity change, negative = inhibition is -1.77%.

For the molecule `Cc1cccc(NC(=O)Cn2nc(-c3ccc(Cl)cc3)c3ccccc3c2=O)c1`, the activity change, negative = inhibition was 6.9%.

Take `CCCNC(=O)C1CCN(c2nc3ccc(C)cc3[nH]2)CC1`: the activity change, negative = inhibition is 2.03%.

For `Cc1ccc(NS(=O)(=O)c2cn(C)c(=O)n(C)c2=O)c(C)c1`, the activity change, negative = inhibition was -34.8% (active).

With `CCn1c(CNC(=O)C23CC4CC(CC(C4)C2)C3)nnc1SCC(=O)Nc1ccc(OC)cc1`, the activity change, negative = inhibition was 17.4%.

With `Cc1cc(C)c(NC(=O)CCc2c(C)nc3c(c(C)nn3C(C)(C)C)c2C)c(C)c1`, the activity change, negative = inhibition was 1.02%.

Take `CCCC(=O)Nc1cc(C(=O)NCc2ccc(OC)cc2)ccc1S(=O)(=O)c1ccc(Cl)cc1`: the activity change, negative = inhibition is 3.26%.

Turning to `COc1ccc(NS(=O)(=O)c2ccc(NC(=O)c3ccc(N(C)S(C)(=O)=O)cc3)cc2)cc1`, the activity change, negative = inhibition was 3.18%.

In the case of `NC1=NC(c2cc(F)cc(F)c2)n2c(nc3ccccc32)N1` (stereo unspecified), the activity change, negative = inhibition was 0.602%.

On to `COCCNCCOCCOc1cccc(OC)c1`, for which the activity change, negative = inhibition was 12.6%.

Take `CCc1ccc(Oc2coc3cc(O)ccc3c2=O)cc1`: the activity change, negative = inhibition was -2.88%.

With `Cc1ccc(Cl)cc1NC(=O)COC(=O)CC(C)(C)C`, the activity change, negative = inhibition is 4.47%.

In the case of `Cn1cc(C(=O)c2ccc(Cl)cc2Cl)cc1C(=O)NN`, the activity change, negative = inhibition is -37.3% (active).

For `O=C(CS(=O)(=O)c1cccc2nsnc12)N1CCN(c2cccc(Cl)c2)CC1`, the activity change, negative = inhibition was -13.7%.

For `Cc1ccc(CN(C(=O)c2ccccc2[N+](=O)[O-])c2ccccn2)cc1`, the activity change, negative = inhibition was -7.2%.

Take `COC(=O)c1sccc1S(=O)(=O)N(CC(=O)Nc1ccc(C)c(F)c1)c1ccc(C)c(C)c1`: the activity change, negative = inhibition was -13.6%.

Take `COc1ccc(C2Nc3ccccc3C(=O)N2c2ccc(Cl)cc2)cc1Cn1cc([N+](=O)[O-])cn1` (stereo unspecified): the activity change, negative = inhibition was -30.3% (active).

Turning to `CCCCCCCCCCCCN1C(=O)CSC1c1cccnc1` (stereo unspecified), the activity change, negative = inhibition is -34.3% (active).

For the molecule `CCCc1cc(C(=O)Nc2ccc(Cl)cn2)cs1`, the activity change, negative = inhibition is 11%.

With `Cc1nn(-c2ccccc2)c(C)c1NC(=O)CCl`, the activity change, negative = inhibition was -2.92%.

As for `COc1ccc(OCC(=O)NCCS(=O)(=O)N2CCN(c3ccc(F)cc3)CC2)cc1`, the activity change, negative = inhibition is -3.53%.

`Cc1ccc(O)c(NC(=S)NC(=O)COc2ccc(Br)cc2)c1`: the activity change, negative = inhibition is -46.3% (active).

Take `O=C(Nc1cccc(-c2cccc(Cl)c2)c1)C1CCN(C2CCC2)CC1`: the activity change, negative = inhibition was -10%.

Consider `Cc1cc(C(=O)OCC(=O)c2c(N)n(C)c(=O)n(C)c2=O)c(C)o1`, for which the activity change, negative = inhibition was -60.8% (active).

On to `O=C(C1CCC1)N1CCN(c2ccccc2)CC1`, for which the activity change, negative = inhibition was 6.47%.

Take `CC(=O)Cc1nsc(NC(=O)c2ccc(COc3ccc(C)cc3)o2)n1`: the activity change, negative = inhibition was -39.7% (active).

`CC(NC(=O)CCc1cn(Cc2ccccc2Cl)c2ccccc12)c1ccccc1` (stereo unspecified): the activity change, negative = inhibition is -6.68%.

In the case of `CC(C)NC(=O)C1CCC(Cn2c(=O)c3sccc3n(Cc3ccc(F)cc3)c2=O)CC1` (stereo unspecified), the activity change, negative = inhibition was 0.886%.

On to `COc1ccc(Cn2c(C(=O)O)c(CNCc3cccc(OC)c3)c3ccc(C)cc32)cc1`, for which the activity change, negative = inhibition was 8.54%.

In the case of `CCN1CCN(Cc2c(O)ccc3oc(C)c(C(=O)Nc4ccc(C)cc4C)c23)CC1`, the activity change, negative = inhibition is 7.06%.

`Cc1ccc(-n2ncc(C(=O)N(C)Cc3ccccc3)c2-n2cccc2)cc1`: the activity change, negative = inhibition was -9.92%.

Regarding `NC(=O)c1ccc(NC(=O)COC(=O)c2c3c(nc4ccccc24)/C(=C\c2ccc4c(c2)OCO4)CCC3)cc1`, the activity change, negative = inhibition was -7.23%.

With `Cc1ccc(C)c(NC(=O)Cn2ccn(-c3ccc(F)cc3)c(=O)c2=O)c1`, the activity change, negative = inhibition was -20%.

Turning to `CC(C)c1ccc(NC(=O)Cn2nnc(C(=O)NCCc3ccccc3)c2N)cc1`, the activity change, negative = inhibition is -8.95%.

`NS(=O)(=O)c1ccc(CNC(=O)c2cccc(S(=O)(=O)N3CCc4ccccc43)c2)cc1`: the activity change, negative = inhibition is -4.68%.

`COCCn1c(=O)[nH]c(=O)c2cc(C(=O)c3cc(OC)ccc3O)cnc21`: the activity change, negative = inhibition is 12.3%.

In the case of `COc1ccc(NC(=O)CSc2nnc(-c3nnn(-c4ccc(F)cc4)c3C)o2)cc1`, the activity change, negative = inhibition is -7.41%.

Regarding `COc1ccccc1CNS(=O)(=O)c1ccc2c(c1)NC(=O)CS2`, the activity change, negative = inhibition is 7.86%.

In the case of `CN(C)c1ccc(-n2cccc2/C=C2/SC(=Nc3ccc(F)cc3)NC2=O)cc1`, the activity change, negative = inhibition was -42.9% (active).

In the case of `COc1cc(NC(=O)c2ccc(-c3csc(C)n3)cc2)c(OC)cc1Cl`, the activity change, negative = inhibition was -3.88%.

On to `Cc1cccc(C)c1NC(=O)c1ccc(CN2CCc3ccccc3C2)cc1`, for which the activity change, negative = inhibition was -14.8%.

Take `CCOC(=O)c1ccc(NC2=CC(c3ccc(OCC)cc3)N(c3ccc(C(=O)OCC)cc3)C2=O)cc1` (stereo unspecified): the activity change, negative = inhibition was -6.51%.

Turning to `COc1cccc(C(=O)NCCS(=O)(=O)NCC2CCCO2)c1` (stereo unspecified), the activity change, negative = inhibition is 28.7%.

Turning to `O=C(NCCc1ccc(Cl)cc1)c1cccc(N2CCCC2=O)c1`, the activity change, negative = inhibition was -8.26%.

For `O=C(CCN1C(=O)c2ccccc2C1=O)NNC(=O)c1ccc(Cl)cc1Cl`, the activity change, negative = inhibition was -4.44%.

In the case of `COC(=O)c1sccc1NC(=O)c1ccc(Cl)cc1`, the activity change, negative = inhibition was 1.11%.

On to `[O-][n+]1c2c(nn1-c1ccc(Cl)c(Cl)c1)-c1nonc1CC2`, for which the activity change, negative = inhibition was -35.4% (active).

`CCOc1ccc(N(CC(=O)NCCc2ccc(OC)cc2)S(C)(=O)=O)cc1`: the activity change, negative = inhibition is 6.98%.

Turning to `O=C(NCc1nnc(C(=O)Nc2ccc(C(F)(F)F)cc2Cl)o1)c1ccccc1`, the activity change, negative = inhibition is -10%.

For `Cc1ccc(C(=O)NCCSc2c(C)[nH]c3ccccc23)cc1C`, the activity change, negative = inhibition is -23.5%.

`CCOc1ncccc1C(=O)NCCc1ccc(OC)cc1`: the activity change, negative = inhibition was 8.92%.

For the molecule `Cn1nc(C(F)(F)F)c2cc(NC(=O)OCC(C)(C)C)sc21`, the activity change, negative = inhibition is -42.5% (active).

For `CCc1ccc(NC(=O)Cn2c(=O)n(CCC(=O)NCc3ccc4c(c3)OCO4)c(=O)c3ccccc32)cc1`, the activity change, negative = inhibition was 6.37%.

`Cc1cc(C=O)c(C)n1-c1ccc(NC2CCCCC2)c([N+](=O)[O-])c1`: the activity change, negative = inhibition was -2.05%.

Turning to `Cc1ccc(NC(=O)c2oc3ccc(S(=O)(=O)N4CCCCC4)cc3c2C)cc1Cl`, the activity change, negative = inhibition is 0.571%.

On to `CS(=O)(=O)c1ccc(-c2nnc(NC(=O)c3ccc4c(c3)OCCO4)o2)cc1`, for which the activity change, negative = inhibition was -10.1%.
